# Measurements from the supplement of paper PMC8728848.
# Shown is part of a subset that was picked to be rich in the strongest signals.
# Assays:
# Test in all cases: glycan array binding signal (z-score within array); higher = stronger binding
# Settings in all cases: glycan notation: IUPAC condensed, linker removed
# [1] = target: Fuc(a1-2)Gal(b1-4)GlcNAc
# Procedure, shortened: (§1)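 The binding signal is a Z-score computed within each array. Data were drawn from 3228 arrays in the Consortium for Functional Glycomics database, restricted to those with a known protein sequence. Scores were averaged over arrays of the same protein sequence at different concentrations or buffers, and over linkers, and negative values can be taken as non-binding.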
# [2] = target: Fuc(a1-2)Gal(b1-4)GlcNAc(b1-2)Man(a1-3)[Fuc(a1-2)Gal(b1-4)GlcNAc(b1-2)Man(a1-6)]Man(b1-4)GlcNAc(b1-4)[Fuc(a1-6)]GlcNAc
# Procedure, shortened: as §1
# [3] = target: Fuc(a1-2)Gal(b1-4)GlcNAc(b1-3)Gal(b1-4)GlcNAc
# Procedure, shortened: as §1
# [4] = target: Fuc(a1-2)[Gal(a1-3)]Gal
# Procedure, shortened: as §1
# [5] = target: Fuc(a1-2)[GalNAc(a1-3)]Gal(b1-4)GlcNAc(b1-6)GalNAc
# Procedure, shortened: as §1
# [6] = target: Fuc(a1-2)[GalNAc(a1-3)]Gal(b1-4)[Fuc(a1-3)]GlcNAc
# Procedure, shortened: as §1
# [7] = target: Fuc(a1-3)[GalNAc(b1-4)]GlcNAc
# Procedure, shortened: as §1
# [8] = target: Gal(a1-3)Gal(b1-3)GlcNAc(b1-3)GalNAc
# Procedure, shortened: as §1
# [9] = target: Gal(a1-3)Gal(b1-3)GlcNAc(b1-6)GalNAc
# Procedure, shortened: as §1
# [10] = target: Gal(a1-3)Gal(b1-4)GlcNAc(b1-2)Man(a1-3)[Gal(a1-3)Gal(b1-4)GlcNAc(b1-2)Man(a1-6)]Man(b1-4)GlcNAc(b1-4)GlcNAc
# Procedure, shortened: as §1
# [11] = target: Gal(a1-4)Gal(b1-4)GlcNAc(b1-3)Gal(b1-4)Glc
# Procedure, shortened: as §1
# [12] = target: Gal(b1-3)Gal(b1-4)GlcNAc
# Procedure, shortened: as §1
# [13] = target: Gal(b1-3)GalNAc(b1-4)Gal(b1-4)Glc
# Procedure, shortened: as §1
# [14] = target: Gal(b1-3)GlcNAc(b1-2)Man(a1-3)[GlcNAc(b1-4)][Gal(b1-3)GlcNAc(b1-2)Man(a1-6)]Man(b1-4)GlcNAc(b1-4)GlcNAc
# Procedure, shortened: as §1
# [15] = target: Gal(b1-3)GlcNAc(b1-6)Gal(b1-4)GlcNAc
# Procedure, shortened: as §1
# [16] = target: Gal(b1-3)[Fuc(a1-4)]GlcNAc(b1-3)Gal(b1-4)[Fuc(a1-3)]GlcNAc
# Procedure, shortened: as §1
# [17] = target: Gal(b1-4)GalNAc(b1-3)[Fuc(a1-2)]Gal(b1-4)GlcNAc
# Procedure, shortened: as §1
# [18] = target: Gal(b1-4)GlcNAc(b1-2)Man(a1-3)[Gal(b1-4)GlcNAc(b1-2)Man(a1-6)]Man(b1-4)GlcNAc(b1-4)[Fuc(a1-6)]GlcNAc
# Procedure, shortened: as §1
# [19] = target: Gal(b1-4)GlcNAc(b1-3)Gal(b1-3)GlcNAc
# Procedure, shortened: as §1
# [20] = target: Gal(b1-4)GlcNAc(b1-3)Gal(b1-4)GlcNAc(b1-2)Man(a1-3)[Gal(b1-4)GlcNAc(b1-3)Gal(b1-4)GlcNAc(b1-2)Man(a1-6)]Man(b1-4)GlcNAc(b1-4)GlcNAc
# Procedure, shortened: as §1
# [21] = target: Gal(b1-4)GlcNAc(b1-3)Gal(b1-4)GlcNAc(b1-3)Gal(b1-4)GlcNAc(b1-2)Man(a1-3)[Gal(b1-4)GlcNAc(b1-3)Gal(b1-4)GlcNAc(b1-3)Gal(b1-4)GlcNAc(b1-2)Man(a1-6)]Man(b1-4)GlcNAc(b1-4)GlcNAc
# Procedure, shortened: as §1
# [22] = target: Gal(b1-4)GlcNAc(b1-3)Gal(b1-4)GlcNAc(b1-3)GalNAc
# Procedure, shortened: as §1
# [23] = target: Gal(b1-4)GlcNAc(b1-3)Gal(b1-4)GlcNAc(b1-3)[Gal(b1-4)GlcNAc(b1-3)Gal(b1-4)GlcNAc(b1-6)]GalNAc
# Procedure, shortened: as §1
# [24] = target: Gal(b1-4)GlcNAc(b1-3)Gal(b1-4)GlcNAc(b1-6)[Gal(b1-3)]GalNAc
# Procedure, shortened: as §1
# [25] = target: Gal4S(b1-4)GlcNAc
# Procedure, shortened: as §1
# [26] = target: Gal6P(b1-4)GlcNAc
# Procedure, shortened: as §1
# [27] = target: GalNAc(b1-3)GalNAc
# Procedure, shortened: as §1
# [28] = target: GalNAc(b1-6)GalNAc
# Procedure, shortened: as §1
# [29] = target: GlcNAc(b1-2)[GlcNAc(b1-4)]Man(a1-3)[GlcNAc(b1-4)][GlcNAc(b1-2)[GlcNAc(b1-6)]Man(a1-6)]Man(b1-4)GlcNAc(b1-4)[Fuc(a1-6)]GlcNAc
# Procedure, shortened: as §1
# [30] = target: GlcNAc(b1-2)[GlcNAc(b1-6)]Man(a1-6)[GlcNAc(b1-2)Man(a1-3)]Man(b1-4)GlcNAc(b1-4)GlcNAc
# Procedure, shortened: as §1
# [31] = target: GlcNAc(b1-3)Gal(b1-4)GlcNAc(b1-3)Gal(b1-4)GlcNAc(b1-3)Gal(b1-4)GlcNAc(b1-3)Gal(b1-4)GlcNAc(b1-2)Man(a1-3)[GlcNAc(b1-3)Gal(b1-4)GlcNAc(b1-3)Gal(b1-4)GlcNAc(b1-3)Gal(b1-4)GlcNAc(b1-3)Gal(b1-4)GlcNAc(b1-2)Man(a1-6)]Man(b1-4)GlcNAc(b1-4)[Fuc(a1-6)]GlcNAc
# Procedure, shortened: as §1
# [32] = target: GlcNAc(b1-4)Gal(b1-4)GlcNAc
# Procedure, shortened: as §1
# [33] = target: GlcNAc(b1-4)GlcNAc(b1-4)GlcNAc(b1-4)GlcNAc(b1-4)GlcNAc
# Procedure, shortened: as §1
# [34] = target: GlcNAc6S(b1-3)Gal(b1-4)GlcNAc
# Procedure, shortened: as §1
# [35] = target: Man(a1-2)Man(a1-3)[Man(a1-2)Man(a1-6)]Man(a1-6)[Man(a1-2)Man(a1-2)Man(a1-3)]Man
# Procedure, shortened: as §1
# [36] = target: Man(a1-3)[Man(a1-6)]Man(a1-6)[Man(a1-2)Man(a1-3)]Man(b1-4)GlcNAc(b1-4)GlcNAc
# Procedure, shortened: as §1
# [37] = target: Neu5Ac(a2-3)Gal(b1-3)GalNAc6S
# Procedure, shortened: as §1
# [38] = target: Neu5Ac(a2-3)Gal(b1-3)GlcNAc(b1-2)Man(a1-3)[GlcNAc(b1-4)][Neu5Ac(a2-3)Gal(b1-3)GlcNAc(b1-2)Man(a1-6)]Man(b1-4)GlcNAc(b1-4)GlcNAc
# Procedure, shortened: as §1
# [39] = target: Neu5Ac(a2-3)Gal(b1-3)[Neu5Ac(a2-6)]GlcNAc(b1-3)[Fuc(a1-3)[Gal(b1-4)]GlcNAc(b1-6)]Gal(b1-4)Glc
# Procedure, shortened: as §1
# [40] = target: Neu5Ac(a2-3)Gal(b1-4)GlcNAc(b1-2)[Neu5Ac(a2-3)Gal(b1-4)GlcNAc(b1-2)]Man(a1-6)[Neu5Ac(a2-3)Gal(b1-4)GlcNAc(b1-2)Man(a1-3)][GlcNAc(b1-4)]Man(b1-4)GlcNAc(b1-4)GlcNAc
# Procedure, shortened: as §1
# [41] = target: Neu5Ac(a2-3)Gal(b1-4)GlcNAc(b1-2)[Neu5Ac(a2-3)Gal(b1-4)GlcNAc(b1-6)]Man(a1-6)[Neu5Ac(a2-3)Gal(b1-4)GlcNAc(b1-2)Man(a1-3)]Man(b1-4)GlcNAc(b1-4)GlcNAc
# Procedure, shortened: as §1
# [42] = target: Neu5Ac(a2-3)Gal(b1-4)GlcNAc(b1-3)Gal(b1-4)GlcNAc
# Procedure, shortened: as §1
# [43] = target: Neu5Ac(a2-3)Gal(b1-4)GlcNAc(b1-3)Gal(b1-4)GlcNAc(b1-2)Man(a1-3)[Neu5Ac(a2-3)Gal(b1-4)GlcNAc(b1-3)Gal(b1-4)GlcNAc(b1-2)Man(a1-6)]Man(b1-4)GlcNAc(b1-4)GlcNAc
# Procedure, shortened: as §1
# [44] = target: Neu5Ac(a2-3)Gal(b1-4)GlcNAc(b1-3)Gal(b1-4)GlcNAc(b1-3)Gal(b1-4)GlcNAc(b1-2)Man(a1-3)[Neu5Ac(a2-3)Gal(b1-4)GlcNAc(b1-3)Gal(b1-4)GlcNAc(b1-3)Gal(b1-4)GlcNAc(b1-2)Man(a1-6)]GalNAc
# Procedure, shortened: as §1
# [45] = target: Neu5Ac(a2-3)Gal6S(b1-4)[Fuc(a1-3)]GlcNAc
# Procedure, shortened: as §1
# [46] = target: Neu5Ac(a2-3)[GalNAc(b1-4)]Gal(b1-4)GlcNAc(b1-3)GalNAc
# Procedure, shortened: as §1
# [47] = target: Neu5Ac(a2-6)Gal(b1-4)GlcNAc(b1-2)Man(a1-3)Man(b1-4)GlcNAc(b1-4)GlcNAc
# Procedure, shortened: as §1
# [48] = target: Neu5Ac(a2-6)Gal(b1-4)GlcNAc(b1-3)Gal(b1-4)GlcNAc(b1-3)Gal(b1-4)GlcNAc(b1-2)Man(a1-3)[Neu5Ac(a2-6)Gal(b1-4)GlcNAc(b1-3)Gal(b1-4)GlcNAc(b1-3)Gal(b1-4)GlcNAc(b1-2)Man(a1-6)]GalNAc
# Procedure, shortened: as §1
# [49] = target: Neu5Ac(a2-6)Gal(b1-4)GlcNAc(b1-3)Gal(b1-4)GlcNAc(b1-3)[Neu5Ac(a2-6)Gal(b1-4)GlcNAc(b1-3)Gal(b1-4)GlcNAc(b1-6)]GalNAc
# Procedure, shortened: as §1
# [50] = target: Neu5Ac(a2-8)Neu5Ac(a2-3)Gal(b1-4)Glc
# Procedure, shortened: as §1
binder,measurement,setting,value
"CBM13 2a (Mycobacterium tuberculosum), P64849 (protein) DGPVQLKSRLGDVCLDAPSGSWFSPLVINPCNGTDFQRWNLTDDRQVESVAFPGECVNIGNALWARLQPCVNWISQHWTVQPDGLVKSDLDACLTVLGGPDPGTWVSTRWCDPNAPDQQWDSVPLEHHHHHH",glycan array binding signal (z-score),[1],-0.294
same,glycan array binding signal (z-score),[2],0.023
same,glycan array binding signal (z-score),[3],-0.362
same,glycan array binding signal (z-score),[4],-0.26
same,glycan array binding signal (z-score),[5],-0.303
same,glycan array binding signal (z-score),[6],0.434
same,glycan array binding signal (z-score),[7],-0.31
same,glycan array binding signal (z-score),[8],-0.132
same,glycan array binding signal (z-score),[9],-0.286
same,glycan array binding signal (z-score),[10],-0.178
same,glycan array binding signal (z-score),[11],-0.267
same,glycan array binding signal (z-score),[12],-0.121
same,glycan array binding signal (z-score),[13],-0.32
same,glycan array binding signal (z-score),[14],-0.203
same,glycan array binding signal (z-score),[15],-0.345
same,glycan array binding signal (z-score),[16],-0.184
same,glycan array binding signal (z-score),[17],-0.335
same,glycan array binding signal (z-score),[18],0.207
same,glycan array binding signal (z-score),[19],-0.187
same,glycan array binding signal (z-score),[20],3.82
same,glycan array binding signal (z-score),[21],3.22
same,glycan array binding signal (z-score),[22],6.08
same,glycan array binding signal (z-score),[23],4.69
same,glycan array binding signal (z-score),[24],5.73
same,glycan array binding signal (z-score),[25],-0.154
same,glycan array binding signal (z-score),[26],-0.708
same,glycan array binding signal (z-score),[27],-0.167
same,glycan array binding signal (z-score),[28],-0.3
same,glycan array binding signal (z-score),[29],-0.406
same,glycan array binding signal (z-score),[30],0.094
same,glycan array binding signal (z-score),[31],-0.169
same,glycan array binding signal (z-score),[32],-0.553
same,glycan array binding signal (z-score),[33],-0.213
same,glycan array binding signal (z-score),[34],-0.288
same,glycan array binding signal (z-score),[35],-0.338
same,glycan array binding signal (z-score),[36],6.51
same,glycan array binding signal (z-score),[37],-0.262
same,glycan array binding signal (z-score),[38],-0.103
same,glycan array binding signal (z-score),[39],-0.258
same,glycan array binding signal (z-score),[40],-0.048
same,glycan array binding signal (z-score),[41],-0.017
same,glycan array binding signal (z-score),[42],-0.249
same,glycan array binding signal (z-score),[43],7.02
same,glycan array binding signal (z-score),[44],9.05
same,glycan array binding signal (z-score),[45],-0.271
same,glycan array binding signal (z-score),[46],4.49
same,glycan array binding signal (z-score),[47],-0.031
same,glycan array binding signal (z-score),[48],4.67
same,glycan array binding signal (z-score),[49],8.64
same,glycan array binding signal (z-score),[50],-0.117
